A selection: hits, their analogues and other compounds. The true share with any hit is near 10%.
G9a block – qHTS Assay for Inhibitors of Histone Lysine Methyltransferase G9a; G9a H3K9 monomethylation, AlphaScreen, 2 h; Histone-lysine N-methyltransferase EHMT2 (Homo sapiens), Q96KQ7; Potency, µM (titrated, usually from 102 µM), hits mostly inhibitors; AID 504332, 2011; 350,000 compounds, 8.8% hits; note: nearly all actives have a fitted effect of over 75% in size
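Compounds were preincubated with 20 nM G9a for 15 min, after which biotinylated H3K9 peptide (500 nM) and SAM (20 uM) started a 2 h room-temperature reaction. Monomethylated product was quantified by antibody-based AlphaScreen chemiluminescence.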
CtBP-E1A blk – qHTS Assay for Inhibitors of the CtBP/E1A Interaction; CtBP / adenovirus E1A interaction (AlphaScreen); AlphaScreen GST-E1A/His-CtBP binding, 1536-well; stronger effect = lower value; activity change, % (test concentration not listed); 340,000 compounds, 0.49% hits; AID 651724, 2012; in the data active = activity change below about -65%; inconclusive = mostly about -30% to -63%
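In 5 uL wells, 23 nL compound meets equimolar GST-E1A and His-CtBP (5X stock 125 nM each) for 2 h, 37 °C. Beads (5X, 50 ug/mL) then 1 h, 37 °C, dark.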
BAZ2B block – qHTS Assay for Inhibitors of BAZ2B. Bromodomain adjacent to zinc finger domain protein 2B (Homo sapiens), Q9UIF8. AlphaScreen BAZ2B-H3K14Ac peptide displacement. Potency, µM (top dose mostly 114 µM), most hits filed as inhibitors. 360,000 compounds, 4.4% hits; note: nearly all actives have a fitted effect of over 60% in size
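BAZ2B 50 nM plus b-H3(5-23)K14Ac 50 nM, PBS pH 7.4/0.01% Tween-20, 30 min RT; compound added (max 110 uM), 30 min RT; streptavidin donor/Ni-chelate acceptor beads 10 ug/mL final, 20 min dark; AlphaScreen read.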
JMJD2A Tudor – qHTS Assay for Inhibitors of JMJD2A-Tudor Domain | AlphaScreen JMJD2A-Tudor / H3K4me3 peptide binding | Potency, µM (titrated, usually from 114 µM), hits mostly inhibitors | 390,000 compounds, 4.4% hits | AID 504339, 2011; note: nearly all actives have a fitted effect of over 50% in size
Six1-Eya2 blk – qHTS Assay for Inhibitors of the Six1/Eya2 Interaction | AlphaScreen GST-Six1/His-Eya2 binding, biochemical; stronger effect = lower value | 360,000 compounds, 0.56% hits | AID 651725, 2012 | Homeobox protein SIX1 (Homo sapiens) + Protein phosphatase EYA2 (Homo sapiens), … | activity change, % (no concentration beside the values); in the data active = activity change below about -65%; inconclusive = mostly about -30% to -63%
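GST-Six1 + His-Eya2 (5X stock: 250/500 nM); Tris pH 8.0, 300 mM NaCl, 0.05% BSA, 0.02% Tween 20; GSH donor/Ni acceptor beads; 1 h 37 °C dark; AlphaScreen readout.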
HP1b binding inh – HTS for Inhibitors of HP1-beta Chromodomain Interactions with Methylated Histone Tails; 390,000 compounds, 0.56% hits; AlphaScreen HP1-beta / biotin-H3K9me3 peptide binding; Potency, µM (titrated, usually from 114 µM), actives largely listed as inhibitors; note: nearly all actives have a fitted effect of over 70% in size
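HP1-beta protein (50 nM final) preincubated 30 min at room temperature with biotinylated H3(1-18)K9me3 peptide (50 nM) in PBS pH 7.4, 0.01% Tween-20, then compound added for 30 min. AlphaScreen streptavidin donor/nickel chelate acceptor beads (10 ug/mL final), 30 min dark, luminescence read.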
Large screens that a line does not name were inactive. Unless noted, calls come from the whole dose curve; as a rule, active = well fitted inhibition curve with a large enough effect; inconclusive = small, poorly fitted or top-dose-only effect; inactive = no such curve, though single readings can be large or run the other way.

O=C1NCC2=C1C(c1ccc(Br)cc1)Nc1ccccc1N2 (stereo unspecified)	G9a block 45µM
Cn1c(=O)c2cc(NC(=S)NC3CC3)ccc2n1Cc1cccc(C(F)(F)F)c1	none (no result: G9a block, BAZ2B block, JMJD2A Tudor, HP1b binding inh)
Cc1c(Cl)cccc1-c1ccc(CNCc2ccccn2)o1	G9a block 79µM, CtBP-E1A blk inconclusive, BAZ2B block 25µM, JMJD2A Tudor inconclusive, Six1-Eya2 blk inconclusive
COC(=O)c1c(Oc2ccc(C(C)=O)cc2)nnc(-c2ccccc2)c1-c1ccccc1	none (no result: CtBP-E1A blk, Six1-Eya2 blk)
Oc1cc(CNC2CCCCC2)c(O)cc1CNC1CCCCC1	JMJD2A Tudor 22µM, HP1b binding inh 14µM (no result: G9a block, BAZ2B block)
Cc1ccc(/C([O-])=C(/C(=S)NCc2ccccc2)[n+]2ccccc2)cc1[N+](=O)[O-]	G9a block 20µM, BAZ2B block inconclusive
CCOc1cc(/C=C2\N=C(SCC)SC2=O)cc([N+](=O)[O-])c1OC(C)=O	G9a block 10µM, BAZ2B block 13µM, JMJD2A Tudor inconclusive, HP1b binding inh inconclusive
O=C(COc1ccccc1Cl)OCc1cc(=O)n2nc(C3CC3)sc2n1	none (no result: CtBP-E1A blk, Six1-Eya2 blk)
Cc1nc2ccc(NC(=O)C3COc4ccccc4O3)cc2s1 (stereo unspecified)	none
Cc1cccc(NC(=O)NNC(=O)c2ccc(C)c([N+](=O)[O-])c2)c1	none (no result: G9a block)
CCOC(=O)C1(C)CCCN1C(=O)c1ccc(OC)cc1 (stereo unspecified)	none (no result: G9a block, BAZ2B block, JMJD2A Tudor, HP1b binding inh)
CCN(C(=O)c1ccc(NC(=O)C2CCCCC2C(=O)O)cc1)c1ccccc1 (stereo unspecified)	none (no result: G9a block, BAZ2B block, JMJD2A Tudor, HP1b binding inh)
CC(C)Oc1cccc(-c2cc(C(=O)NN3CCOCC3)c3ccccc3n2)c1	none
CC1CCC(N2CCN(C(=O)c3ccccc3F)CC2)CC1 (stereo unspecified)	G9a block 15.8µM, BAZ2B block 79.4µM, JMJD2A Tudor 28.2µM, HP1b binding inh inconclusive (no result: CtBP-E1A blk)
C=CCNC(=O)N1CCC(c2nc3ccccc3s2)CC1	none
O=C1N/C(=N\c2ccccn2)SC1Cc1ccc(Cl)cc1 (stereo unspecified)	G9a block inconclusive, JMJD2A Tudor 25µM
COc1ccc(N2CCN(c3ccc(NC(=O)/C=C\C(=O)O)cc3)CC2)cc1	G9a block 45µM, BAZ2B block inconclusive (no result: CtBP-E1A blk)
COc1ccc(CCNC(=O)Cn2c(=O)c3cccn3c3ccccc32)cc1OC	none (no result: CtBP-E1A blk, Six1-Eya2 blk)
O=C(c1ccccc1)c1ccc(OCC(O)CNCc2ccc(Cl)cc2)cc1 (stereo unspecified)	G9a block inconclusive, BAZ2B block 56.2µM, JMJD2A Tudor 20µM, HP1b binding inh inconclusive
CC(C)Cc1nc2ccccc2[nH]1	G9a block inconclusive
O=C(Nc1ccc(Oc2ccccc2)cc1)C1CCCO1 (stereo unspecified)	JMJD2A Tudor 100µM
Nc1cc(S(=O)(=O)O)cc2ccc(S(=O)(=O)O)cc12	none (no result: G9a block, BAZ2B block)
CS(=O)(=O)N(CC(=O)N1CCN(c2ccccc2)CC1)c1cccc(Br)c1	G9a block 89µM
Cc1c(OCc2nn[nH]n2)ccc2c3c(c(=O)oc12)CCCC3	G9a block 71µM, CtBP-E1A blk inconclusive
c1ccc(CSc2ccc(-c3ccccn3)nn2)cc1	CtBP-E1A blk inconclusive, BAZ2B block 6.3µM, JMJD2A Tudor 7.9µM, Six1-Eya2 blk -91
Cc1ccc(-n2c(Cn3nc(C(F)(F)F)cc3C)n[nH]c2=S)cc1	G9a block inconclusive, JMJD2A Tudor 56µM
O=C(/C=C/c1ccc(-c2ccccc2[N+](=O)[O-])o1)c1ccco1	G9a block 14µM, BAZ2B block 40µM, JMJD2A Tudor 18µM, HP1b binding inh 40µM
CCOC(=O)CSc1nc(C(C)(C)C)nc2ccccc12	none (no result: G9a block)
CC(C)(C)c1ccc(C(=O)N(Cc2ccc(F)cc2)Cc2ccco2)cc1	G9a block inconclusive (no result: CtBP-E1A blk, Six1-Eya2 blk)
COCCNc1nc2nonc2nc1N1C[C@H]2CC[C@H]1C2	G9a block 79µM
O=C(O)CCCn1cc(NC(=O)COc2ccc(F)cc2F)cn1	none
CCCCN1C(=O)C(=Nc2cccc3cnccc23)c2ccccc21	G9a block 45µM, BAZ2B block 28µM, JMJD2A Tudor inconclusive, HP1b binding inh inconclusive
CCOC(=O)C1(C)CCN1C(=O)c1cccc(Cl)c1 (stereo unspecified)	none (no result: G9a block, BAZ2B block, JMJD2A Tudor, HP1b binding inh)
Cc1ccccc1-n1nc2c(c1NC(=O)c1cccc(F)c1)CS(=O)C2 (stereo unspecified)	G9a block 50µM
CCCNC(=O)Cc1c(C)n(C(=O)c2ccc(Cl)cc2)c2ccc(OC)cc12	none (no result: G9a block)
COc1ccc(OC)c(S(=O)(=O)Nc2cc(C(=O)O)ccc2N2CC3CC(C2)c2cccc(=O)n2C3)c1 (stereo unspecified)	G9a block inconclusive (no result: CtBP-E1A blk)
Cc1ccnc(NCc2c(O)ccc3ccccc23)c1	BAZ2B block inconclusive (no result: G9a block, CtBP-E1A blk)
COC(=O)c1c(NC(=O)C(C)C)sc(C(=O)N2CCOCC2)c1C	G9a block 45µM
CCOC(=O)C1=C(O)C(=O)N(c2ccccc2)C1c1cccc([N+](=O)[O-])c1 (stereo unspecified)	none (no result: G9a block, CtBP-E1A blk)
O=C1CCCC/C1=C/Nc1ccc2c(c1)OCO2	G9a block 35µM, BAZ2B block inconclusive
Cc1occc1C(=O)Nc1nn[nH]n1	G9a block 45µM, BAZ2B block inconclusive, JMJD2A Tudor 45µM
O=C(N/N=C/c1ccc(N2CCOCC2)o1)c1cccc([N+](=O)[O-])c1	G9a block 10µM, JMJD2A Tudor inconclusive
CN1C(=O)C(O)(CC(=O)c2cccs2)c2ccccc21 (stereo unspecified)	none
O=C(COC(=O)CSc1ccc([N+](=O)[O-])cc1)NCC1CCCO1 (stereo unspecified)	none
CC(C)NC(=O)C(=O)NCCc1ccc(Cl)cc1	G9a block 1.1µM
Cc1[nH]c2ccccc2c1/C=N/NC(=O)c1cccs1	G9a block inconclusive, BAZ2B block inconclusive, JMJD2A Tudor inconclusive (no result: CtBP-E1A blk)
